# Assay outcomes as filed in PubChem.
# Only some compounds are listed: those with a hit (about 3% of all), similar ones and a draw of the others.
# CF NFkB block – blocks PAF-induced NF-kB reporter in cystic fibrosis cells; KKLEB NF-kB-GFP reporter, GFP fluorescence overnight; actives 0.86% (n = 360,000); inhibition, % at 5 µM;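 active = at least 50% inhibition at 5 µM, scaled per plate between neutral and stimulator controls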;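 note: PAF is a Pseudomonas aeruginosa culture filtrate used as stimulus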
# ABHD5-PLIN5 inh – ABHD5-PLIN5 protein interaction inhibition; Split G. princeps luciferase complementation, luminescence, 4 h; inhibition, % at 4 µM; actives 0.78% (n = 360,000);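 active = inhibition above the mean inhibition across every tested compound plus 3 SD, cut at about 22% in these data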
# Target sequence (Q00G26 whole entry, looked up): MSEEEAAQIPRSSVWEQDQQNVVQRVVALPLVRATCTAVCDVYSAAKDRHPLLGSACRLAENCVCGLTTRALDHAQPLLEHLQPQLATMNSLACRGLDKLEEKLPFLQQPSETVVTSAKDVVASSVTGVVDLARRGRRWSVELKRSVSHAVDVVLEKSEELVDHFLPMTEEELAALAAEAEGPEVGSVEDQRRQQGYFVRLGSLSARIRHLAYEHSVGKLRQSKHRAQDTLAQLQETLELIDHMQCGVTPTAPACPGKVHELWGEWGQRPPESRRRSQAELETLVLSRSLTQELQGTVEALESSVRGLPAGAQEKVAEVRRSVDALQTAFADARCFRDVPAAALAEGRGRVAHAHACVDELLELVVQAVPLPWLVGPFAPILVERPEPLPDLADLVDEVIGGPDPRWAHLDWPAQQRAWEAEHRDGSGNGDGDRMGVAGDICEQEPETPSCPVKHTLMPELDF
# Target sequence (Q8WTS1 whole entry, looked up): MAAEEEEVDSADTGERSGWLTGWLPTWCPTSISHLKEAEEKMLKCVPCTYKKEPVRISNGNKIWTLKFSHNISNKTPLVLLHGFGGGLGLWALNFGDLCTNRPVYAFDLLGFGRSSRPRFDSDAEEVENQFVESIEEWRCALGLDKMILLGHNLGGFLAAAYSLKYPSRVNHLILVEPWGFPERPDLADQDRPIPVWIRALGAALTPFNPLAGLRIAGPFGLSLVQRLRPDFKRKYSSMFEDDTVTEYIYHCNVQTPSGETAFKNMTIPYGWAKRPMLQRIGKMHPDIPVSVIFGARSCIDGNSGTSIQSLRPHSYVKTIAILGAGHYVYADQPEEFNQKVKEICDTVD
# Peg3 promoter – Peg3 promoter activity inhibition. HeLa PEG-Prom luciferase reporter, luminescence, overnight. inhibition, % at 20 µM. actives 1.7% (n = 360,000);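 active = inhibition of at least 50% at 20 µM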
# MITF TRPM1 inh – reduces MITF-dependent TRPM1 promoter luciferase signal; SK-MEL-5 TRPM1 promoter luciferase, 24 h; inhibition, % at 12.5 µM; actives 0.83% (n = 330,000); AID 488899;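 active = mean inhibition across replicates of 60% or more, whatever share of single replicates reaches that level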
# HIF-2a inh – HIF-2a inhibition; 786-0 RCC cells HIF-2a reporter, luciferase luminescence, overnight; inhibition, % at 18.8 µM; actives 0.72% (n = 360,000); AID 624352;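 active = inhibition of the luminescence signal of 40% or more relative to plate controls, in a single-dose primary screen at 18.75 µM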
# KKLEB cytotox – CF airway cell cytotoxicity counter-screen; activity change (cytotoxicity), % at 5 µM; actives 0.36% (n = 360,000); KKLEB CF airway cells viability, ATPlite luminescence, overnight; active compounds read low; cells stimulated with P. aeruginosa culture filtrate;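 active = corrected activity change at or below -50% at 5 µM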
# Hits are given with their value; 0 = inactive; - = no result given; ! = a repeat was not active.
SMILES,CF NFkB block,ABHD5-PLIN5 inh,Peg3 promoter,MITF TRPM1 inh,HIF-2a inh,KKLEB cytotox
COc1ccc(/C=C/C(=O)C(C)(C)C)cc1OC,0,0,83,0,0,0
Cc1cc(C)n(CCNC(=O)[C@H]2O[C@@H](n3cnc4c(N)ncnc43)[C@H](O)[C@@H]2O)n1,0,0,0,-,0,0
CCCc1c(C(=O)N/N=C(\C)c2ccccc2O)nnn1-c1nonc1N,0,0,0,-,0,0
COc1cccc(C(=O)N/N=C(/c2ccccc2)c2ccccn2)c1,0,0,86.4,66.1,0,0
COc1ccc(-c2nn(-c3ccccc3)cc2/C=N/NC(=O)c2ccc(Br)o2)cc1,0,0,90,63,0,0
C/C=C(\C)C(=O)OC1[C@H](OC(C)=O)C2(CO)C(CC1(C)C)C1=CCC3C4(C)CCC(O[C@@H]5O[C@H](C(=O)O)[C@@H](O[C@@H]6O[C@H](CO)[C@@H](O)[C@H](O)[C@H]6O)[C@H](O)[C@H]5O[C@H]5O[C@H](CO)[C@@H](O)[C@H](O)[C@H]5O)[C@](C)(CO)C4CCC3(C)[C@]1(C)C[C@H]2O (stereo partly specified),90.7,0,104.5,97.5,93.1,-89.3
CC(C)(C)OC(=O)NCc1ccc(CNC(=O)c2[nH]cnc2C(=O)NC2CCN(C(=O)OC(C)(C)C)CC2)cc1,0,0,61,0,0,0
Cc1ccc2[nH]c3c(c2c1)CCCC3=O,0,0,0,0,0,0
COc1cc(/C=C2\SC(=S)N(CC(=O)NC3=NCCS3)C2=O)cc(OC)c1OC,0,0,0,0,0,0
COc1ccc(N2CCN(C(=O)COC(=O)CNC(=O)c3ccc(C)cc3)CC2)cc1,0,0,0,0,0,0
Cc1nn(-c2ccccc2)c(C)c1C(=O)OCC(=O)N1c2ccccc2NC(=O)C1(C)C,0,0,59,0,0,0
Cc1ccc(-c2nc3ncccc3o2)cc1NC(=O)c1sc2ccccc2c1Cl,0,0,78,0,0,0
COc1cccc(C(=O)Nc2nnc(S(=O)(=O)N(C)Cc3ccccc3)s2)c1,0,0,55,0,0,0
Cc1cc(C(=O)COc2cccnc2[N+](=O)[O-])c(C)n1-c1ccccc1F,0,0,0,0,50,0
CC12CCC(=O)C=C1C(F)CC1C2C(O)CC2(C)C1CCC2(O)C(=O)CO (stereo unspecified),76.3,0,0,0,0,0
COc1cc(OC)c(NC2=CC(=O)C(=O)c3ccccc32)cc1Cl,85,0,0,99,0,0
O=C(Nc1ccncc1)C1CCN(S(=O)(=O)c2ccccc2C(F)(F)F)CC1,0,0,0,0,0,0
COC(=O)[C@@]12C[C@@H](CC(=O)N3CCCCC3)C(=O)N(Cc3ccco3)C1=CCC(C)(C)C2,-,0,-,-,0,-
CCOC(=O)Nc1ccc2c(c1)C(=NNC(N)=S)c1ccccc1-2,0,0,71,0,0,0
CC(=O)OCC(=O)[C@@]1(O)CCC2C3CCC4=CC(=O)CCC4(C)C3C(=O)CC21C (stereo partly specified),0,0,0,0,0,0
CCOC(=O)C(=Cc1ccc(-c2ccsc2C(=O)OC)o1)C(=O)OCC,0,0,0,0,0,0
CC12C=CC(=O)C=C1CCC1C2C(O)CC2(C)C1CCC2(O)C(=O)CO (stereo unspecified),63.5,0,0,0,0,0
Cc1cc(CSc2ccccc2)ccc1NC(=O)c1ccc(C)c([N+](=O)[O-])c1,0,0,0,0,0,0
Cc1ccc(-c2nn(-c3ccccc3)cc2C=C2C(=O)CC(C)(C)CC2=O)cc1,0,0,0,0,0,0
NCC12CC3CC(C1)CC(c1ccc(Cl)cc1)(C3)C2,0,0,108,0,0,0
SMILES,CF NFkB block,ABHD5-PLIN5 inh,Peg3 promoter,MITF TRPM1 inh,HIF-2a inh,KKLEB cytotox
CCOC(=O)c1cnc(SCC(=O)N2CCOCC2)nc1N,0,0,0,0,0,0
CN(C)c1ccc(C(=O)c2ccc(N(C)C)c3ccccc23)cc1,55,0,0,0,0,0
O/N=C\c1ccc(-c2ccccc2)o1,0,0,0,0,0,0
C=CC(C)(C)c1c2occc2c(O)c2ccc(=O)oc12,0,0,0,-,0,0
NC(CCc1ccccc1)c1csc(NC(=O)NCCc2ccccc2)n1 (stereo unspecified),0,0,93,-,0,0
CCOc1ccc(/C=C/c2c([N+](=O)[O-])c(=O)n(C)c(=O)n2C)cc1,0,0,0,0,0,0
CCCCN(C)CC(O)Cn1cc(/C=C/C(=O)c2cccs2)c2ccccc21 (stereo unspecified),0,0,0,90,0,0
Cc1cccc(N(Cc2ccccc2)C(=O)CCl)c1,96,0,59,0,0,-107
CSc1ncc(Cl)c(C(=O)Nc2ccc(C)c(C)c2)n1,0,0,0,0,0,0
O=C1NC(Cc2ccccc2)C(=O)Nc2ccc(Br)cc21 (stereo unspecified),0,0,0,0,0,0
COc1ccc(CC(N)c2csc(NC(=O)c3cc(C(C)(C)C)nn3Cc3ccccc3)n2)cc1 (stereo unspecified),58,0,100,-,0,-52
COc1ccc(NC2=C(Cl)C(=O)N(CCc3ccccc3)C2=O)c(OC)c1,0,0,0,0,0,0
CC(C)(C)c1ccc(C(=O)Nc2nnc(SCC(=O)NCC3CCCO3)s2)cc1 (stereo unspecified),0,0,0,0,0,-62.1
Cn1ccnc1SCC(=O)NC12CC3CC(CC(C3)C1)C2,0,0,0,0,0,0
COc1cc2ncnc(NCc3ccco3)c2cc1OC,0,0,0,0,0,0
CN(C)CCNc1nc2sc3c(c2c(=O)n1CCc1ccccc1)CCCCC3,0,0,108,90,0,0
O=C(c1ccc(-c2ccc([N+](=O)[O-])cc2)o1)N1CCN(S(=O)(=O)c2cccs2)CC1,0,0,0,0,0,0
CCn1nc(C)c(Br)c1C(=O)Sc1ccccc1Cl,0,0,0,0,0,0
Cc1cc(O)c(-c2cc(C(=O)Nc3ccc(S(=O)(=O)N4CCOCC4)cc3)[nH]n2)cc1C,0,0,59.6,0,0,0
Nc1ccc(N(c2ccccc2)c2ccc(N)cc2)cc1,87,0,0,0,0,0
COc1cccc(CN2CCC2(C)C(=O)Nc2ccc(Cl)c(Cl)c2)c1F (stereo unspecified),0,0,0,-,0,0
CCNC(=O)OCCC12CC3CC(CC(C3)C1)C2,0,0,0,0,0,0
Cc1ccccc1CNC(=O)CN(c1ccccc1Cl)S(C)(=O)=O,0,0,0,0,0,0
COC(=O)c1ccc(N2CCN(C)CC2)c(NC(=O)c2sc3ccccc3c2Cl)c1,0,0,110,0,0,0
Cc1nc(SCC(=O)Nc2ccc(F)cc2)c(C#N)c(C)c1CC(=O)c1ccc(Br)cc1,0,0,91,65,0,0
COc1ccc(S(=O)(=O)N(C)c2ccc(C(=O)NCc3ccco3)cc2)cc1OC,0,0,0,0,0,0
COc1ccccc1CCC(=O)OCC(=O)Nc1ccc(C(N)=O)cc1,67,0,0,0,0,-84
C/C(=N\NC(=O)COc1ccccc1-c1ccccc1)c1ccccn1,0,0,0,83.9,0,0
Nc1nc(=S)c2ncn([C@@H]3O[C@H](CO)[C@@H](O)[C@H]3O)c2[nH]1,0,0,62.1,72.0,0,0
CCCCCCCCCCn1c2c(c(=N)c3c1CCC3)CCC2,59,23,98,81,64,-64
